Experimental data as given in PubChem BioAssay (NCATS).
Results filed as inconclusive are left out. The source made the active and inactive calls. Calls come from the whole dose curve; as a rule, active = well fitted curve in the direction sought with a large enough effect; inconclusive = small, poorly fitted or top-dose-only effect, or another doubt; inactive = no such curve, though single readings can be large; an effect the other way counts as inactive or inconclusive.

What was measured:
[1] = Quantitative High-Throughput drug screen in 47 multiple myeloma cell lines against the NCATS MIPE library collection: NCIH929_DSMZ cell viability assay (AID 1918978); note: nearly all actives have a fitted effect of over 35% in size; note: potency is the fitted concentration of half-maximal effect
How it was run: (§1)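 ATP-based luminescence (CellTiter-Glo, 5 min RT incubation) quantified surviving cells following two days' treatment with MIPE 4.0 agents at 37 °C, 5% CO2.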

[2] = Quantitative High-Throughput drug screen in 47 multiple myeloma cell lines against the NCATS MIPE library collection: MM1S_ATCC cell viability assay (AID 1918980); note: nearly all actives have a fitted effect of over 45% in size; note: potency is the fitted concentration of half-maximal effect
How it was run: as §1

[3] = Quantitative High-Throughput drug screen in 47 multiple myeloma cell lines against the NCATS MIPE library collection: KMS28PE_JCRB cell viability assay (AID 1918983); note: nearly all actives have a fitted effect of over 35% in size; note: potency is the fitted concentration of half-maximal effect
How it was run: as §1

[4] = Quantitative High-Throughput drug screen in 47 multiple myeloma cell lines against the NCATS MIPE library collection: L363_DSMZ cell viability assay (AID 1918984); note: nearly all actives have a fitted effect of over 40% in size
How it was run: as §1

[5] = Quantitative High-Throughput drug screen in 47 multiple myeloma cell lines against the NCATS MIPE library collection: KMS34_JCRB cell viability assay (AID 1918985); note: nearly all actives have a fitted effect of over 40% in size; note: potency is the fitted concentration of half-maximal effect
How it was run: as §1

[6] = Quantitative High-Throughput drug screen in 47 multiple myeloma cell lines against the NCATS MIPE library collection: OCIMY7_PLB cell viability assay (AID 1918987); settings: OCI-MY7 myeloma viability, CellTiter-Glo ATP, 48 h; viability (% of DMSO): at 45.8 µM (top of the series); note: nearly all actives have a fitted effect of over 65% in size; note: potency is the fitted concentration of half-maximal effect
How it was run: as §1

[7] = Quantitative High-Throughput drug screen in 47 multiple myeloma cell lines against the NCATS MIPE library collection: U266_ATCC cell viability assay (AID 1919864); note: nearly all actives have a fitted effect of over 35% in size; note: potency is the fitted concentration of half-maximal effect;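 for viability (% of DMSO control): 0% = media-only wells without cells and 100% = DMSO-only wells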
How it was run: as §1

[8] = Quantitative High-Throughput drug screen in 47 multiple myeloma cell lines against the NCATS MIPE library collection: XG6_PLB cell viability assay (AID 1919865); note: nearly all actives have a fitted effect of over 40% in size; note: potency is the fitted concentration of half-maximal effect
How it was run: as §1

[9] = Quantitative High-Throughput drug screen in 47 multiple myeloma cell lines against the NCATS MIPE library collection: XG1_PLB cell viability assay (AID 1919866); note: nearly all actives have a fitted effect of over 35% in size; note: potency is the fitted concentration of half-maximal effect
How it was run: as §1

[10] = Quantitative High-Throughput drug screen in 47 multiple myeloma cell lines against the NCATS MIPE library collection: PE2_PLB cell viability assay (AID 1919869); note: nearly all actives have a fitted effect of over 35% in size; note: potency is the fitted concentration of half-maximal effect
How it was run: as §1

[11] = Quantitative High-Throughput drug screen in 47 multiple myeloma cell lines against the NCATS MIPE library collection: PCM6_Riken cell viability assay (AID 1919870); note: nearly all actives have a fitted effect of over 30% in size; note: potency is the fitted concentration of half-maximal effect
How it was run: as §1

[12] = Quantitative High-Throughput drug screen in 47 multiple myeloma cell lines against the NCATS MIPE library collection: OCIMY1_PLB cell viability assay (AID 1918979); note: nearly all actives have a fitted effect of over 35% in size; note: potency is the fitted concentration of half-maximal effect;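 for viability: 100% = DMSO-only wells and 0% = cell-free media-only wells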
How it was run: as §1

[13] = Quantitative High-Throughput drug screen in 47 multiple myeloma cell lines against the NCATS MIPE library collection: OCIMY5_PLB cell viability assay (AID 1918988); note: potency is the fitted concentration of half-maximal effect; nearly all actives have a fitted effect of over 65% in size
How it was run: as §1

[14] = Quantitative High-Throughput drug screen in 47 multiple myeloma cell lines against the NCATS MIPE library collection: VP6_DJ cell viability assay (AID 1919867); note: nearly all actives have a fitted effect of over 40% in size; note: potency is the fitted concentration of half-maximal effect;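 for viability (% of DMSO): 100% = DMSO-only wells and 0% = wells with media alone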
How it was run: as §1

[15] = Quantitative High-Throughput drug screen in 47 multiple myeloma cell lines against the NCATS MIPE library collection: OPM1_PLB cell viability assay (AID 1918989); note: nearly all actives have a fitted effect of over 40% in size; note: potency is the fitted concentration of half-maximal effect
How it was run: as §1

[16] = Quantitative High-Throughput drug screen in 47 multiple myeloma cell lines against the NCATS MIPE library collection: MM1R_ATCC cell viability assay (AID 1918981); note: nearly all actives have a fitted effect of over 35% in size; note: potency is the fitted concentration of half-maximal effect
How it was run: as §1

[17] = Quantitative High-Throughput drug screen in 47 multiple myeloma cell lines against the NCATS MIPE library collection: LP1_DSMZ cell viability assay (AID 1918982); note: nearly all actives have a fitted effect of over 35% in size; note: potency is the fitted concentration of half-maximal effect
How it was run: as §1

[18] = Quantitative High-Throughput drug screen in 47 multiple myeloma cell lines against the NCATS MIPE library collection: UTMC2_PLB cell viability assay (AID 1919868); settings: CellTiter-Glo ATP luminescence, 48 h; viability (% of DMSO control): at 45.8 µM (top of the series); note: nearly all actives have a fitted effect of over 55% in size; note: potency is the fitted concentration of half-maximal effect;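 for viability (% of DMSO control): 100% = DMSO-only wells and 0% = media-only wells without cells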
How it was run: as §1

[19] = Quantitative High-Throughput drug screen in 47 multiple myeloma cell lines against the NCATS MIPE library collection: SKMM1_PLB cell viability assay (AID 1919863); settings: SKMM1 myeloma viability, CellTiter-Glo ATP, 48 h; viability: hits give low values; note: nearly all actives have a fitted effect of over 35% in size; note: potency is the fitted concentration of half-maximal effect
How it was run: as §1

C[N+](C)(C)CC(=O)O
inactive: Potency [1] | Potency [2] | Potency [3] | Potency [4] | Potency [5] | Potency [6] | Potency [7] | Potency [8] | Potency [9] | Potency [10] | Potency [11]

O=c1c(O)c(-c2ccc(O)cc2)oc2cc(O)cc(O)c12
active: Potency [1] 9.35 µM | Potency [6] 14.8 µM | Potency [13] 26.4 µM | Potency [8] 14.8 µM | Potency [9] 16.6 µM | Potency [14] 16.6 µM | Potency [11] 18.7 µM
inactive: Potency [12] | Potency [5]

Cc1c[nH]c(C=C2C(=O)Nc3ccccc32)c1CCC(=O)O
inactive: Potency [1] | Potency [12] | Potency [7] | Potency [8]
active: Potency [3] 23.5 µM | Potency [13] 20.9 µM | Potency [15] 0.833 µM | Potency [11] 20.9 µM

CC1(C)Cc2c(sc(NC(=S)NC(=O)c3ccccc3)c2C(=O)O)CO1
active: Potency [2] 18.7 µM | Potency [8] 14.8 µM | Potency [14] 8.33 µM | Potency [18] 20.9 µM
inactive: Potency [12] | Potency [16] | Potency [17] | Potency [5] | Potency [15] | Potency [9] | Potency [11]

COc1ccc2c(Oc3ccc(NC(=O)c4c(C)n(CC(C)(C)O)n(-c5ccccc5)c4=O)cc3F)ccnc2c1
active: Potency [1] 20.9 µM | Potency [6] 16.6 µM | Potency [13] 23.5 µM | Potency [15] 18.7 µM | Potency [8] 20.9 µM

Cc1ccc(/C=N/NC(=O)c2ccccc2Oc2ccccc2)o1
active: Potency [6] 16.6 µM | Potency [13] 16.6 µM
inactive: Potency [12] | Potency [14]

O=C(NC1CCOCC1)c1ccc(-c2cc(-c3cn[nH]c3-c3ccccn3)ccn2)cc1
active: Potency [16] 14.8 µM | Potency [17] 14.8 µM
inactive: Potency [12] | Potency [3] | Potency [6] | Potency [7] | Potency [8] | Potency [18] | Potency [10] | Potency [11]

NC(=O)[C@@H](CCC(F)(F)F)N(Cc1ccc(-c2ncon2)cc1F)S(=O)(=O)c1ccc(Cl)cc1
inactive: Potency [12]
active: Potency [2] 16.6 µM | Potency [13] 23.5 µM | Potency [15] 20.9 µM | Potency [7] 10.5 µM

CC=CC[C@@H](C)C(=O)[C@H]1C(=O)N[C@@H](C(C)C)C(=O)N(C)CC(=O)N(C)[C@@H](CC(C)C)C(=O)N[C@@H](C(C)C)C(=O)N(C)[C@@H](CC(C)C)C(=O)N[C@@H](C)C(=O)N[C@H](C)C(=O)N(C)[C@@H](CC(C)C)C(=O)N(C)[C@@H](CC(C)C)C(=O)N(C)[C@@H](C(C)C)C(=O)N1C
inactive: Potency [12]
active: Potency [6] 16.6 µM | Potency [13] 23.5 µM | Potency [19] 14.8 µM

CCC(=O)O[C@]1(C(=O)CO)CC[C@H]2[C@@H]3CCC4=CC(=O)CC[C@]4(C)[C@@H]3CC[C@@]21C
active: Potency [17] 5.26 µM | Potency [5] 0.0017 µM | Potency [14] 10.5 µM
inactive: Potency [12] | Potency [3] | Potency [15] | viability [19] 108% | Potency [7] | Potency [18] | Potency [10]

CCN(CC)CCOc1ccc(C(=C(Cl)c2ccccc2)c2ccccc2)cc1
inactive: Potency [12] | Potency [17] | Potency [3]
active: Potency [7] 16.6 µM

NC1CCC(Nc2nc(Nc3ccc(C(=O)N4CCCCC4)cc3)c3ncn(-c4cccc(F)c4)c3n2)CC1 (stereo unspecified)
inactive: Potency [12] | Potency [16] | Potency [17] | viability [19] 125% | Potency [7] | Potency [8] | Potency [10]

CCC(CC)[C@H](NC(C)=O)[C@@H]1[C@H](O)[C@@H](C(=O)O)C[C@@H]1N=C(N)N
inactive: Potency [12] | Potency [17] | Potency [3] | Potency [4] | Potency [5] | Potency [15] | Potency [8] | Potency [9] | Potency [10] | Potency [11]

C=C1C(=O)[C@@]23C(CC[C@@H]1[C@H]2O)[C@@]12CO[C@]3(O)[C@@H](O)[C@@H]1C(C)(C)CC[C@@H]2O (stereo partly specified)
active: Potency [12] 7.43 µM | Potency [2] 1.87 µM | Potency [17] 4.18 µM | Potency [3] 3.72 µM | Potency [5] 1.05 µM | Potency [6] 0.296 µM | Potency [13] 1.87 µM | Potency [19] 13.2 µM | Potency [7] 8.33 µM | Potency [8] 1.48 µM | Potency [14] 2.96 µM | Potency [18] 8.33 µM | Potency [10] 1.18 µM | Potency [11] 1.66 µM

CC1CCC(C(=O)N(c2cc(C#CC(C)(C)C)sc2C(=O)O)C2CCC(O)CC2)CC1 (stereo unspecified)
active: Potency [6] 23.5 µM | Potency [14] 26.4 µM | Potency [11] 20.9 µM
inactive: Potency [12] | Potency [4] | Potency [7]

CC[C@]1(O)C[C@@H]2CN(CCc3c([nH]c4ccccc34)[C@@](C(=O)OC)(c3cc4c(cc3OC)N(C=O)[C@@H]3C45CCN4CC=C[C@](CC)([C@H]45)[C@@H](OC(C)=O)[C@]3(O)C(=O)OC)C2)C1 (stereo partly specified)
inactive: Potency [4]
active: Potency [12] 26.4 µM | Potency [2] 18.7 µM | Potency [17] 20.9 µM | Potency [3] 23.5 µM | Potency [5] 23.5 µM | Potency [6] 9.35 µM | Potency [13] 20.9 µM | Potency [19] 20.9 µM | Potency [7] 23.5 µM | Potency [10] 16.6 µM

COc1cc(O)c2c(c1)C(=O)c1cc(C)cc(O)c1C2=O
inactive: Potency [12] | Potency [17] | Potency [4] | Potency [8] | Potency [9] | Potency [10] | Potency [11]

CNC(=O)c1ccccc1Sc1ccc2c(C=Cc3ccccn3)n[nH]c2c1
inactive: Potency [12]
active: Potency [2] 16.6 µM | Potency [17] 23.5 µM | Potency [3] 5.26 µM | Potency [6] 2.64 µM | Potency [13] 0.935 µM | Potency [15] 18.7 µM | Potency [19] 13.2 µM | Potency [10] 20.9 µM | Potency [11] 7.43 µM
